# Measured values from PubChem BioAssay (Tox21).
# Records with an inconclusive call do not appear. A number with no mark means an inactive call. Active and inactive are the calls of the source. The call rests on the fitted dose curve.
# Assay: qHTS assay for small molecule agonists of the p53 signaling pathway (AID 651631); further: nearly all actives have a fitted effect of over 15% in size
# Settings: HCT-116 p53RE-bla reporter, beta-lactamase FRET ratio, 16 h; series mostly up to 73.3 µM; activation: at the top concentration
# Source text: U.S. Tox21 Program National Center for Advancing Translational Sciences [NCATS] NIH Chemical Genomics Center [NCGC] U.S. Environmental Protection Agency [EPA] National Institutes of Environmental Health Sciences [NIEHS] National Toxicology Program [NTP] U.S. Food and Drug Administration [FDA] Tox21 Assay Overview: p53, a tumor suppressor protein, is activated following cellular insult, including DNA damage and other cellular stresses. The activation of p53 regulates cell fate by inducing DNA repair, cell cycle arrest, apoptosis, or cellular senescence. The activation of p53, therefore, is a good indicator of DNA damage and other cellular stresses. The CellSensor p53RE-bla HCT-116 cell line (Invitrogen) contains a stably integrated beta-lactamase reporter gene under control of the p53 response elements. The activation of the reporter gene under culture conditions can be detected by fluorescence intensity. This cell line was used to screen the Tox21 compound library in a 1536-well plate format and to identify agonists that activate the p53 signaling pathway.
# Tox21 Assay Protocol Summary: The p53RE-bla cells were dispensed at 4,000 cells/5 ul/well in 1536-well black wall/clear bottom plates using a Multidrop dispenser. After the assay plates were incubated at a 37 C/5% CO2 incubator for 5 hours, 23 nL of compounds dissolved in DMSO, positive controls or DMSO only was transferred to the assay plate by a pin tool. The plates were incubated at 37 C for 16 hours. After 1 uL of LiveBLAzerTM B/G FRET substrate was added using a Flying Reagent Dispenser, the plates were incubated at room temperature for 2 hours, and fluorescence intensity was measured by an Envision plate reader.
# On the % scale 0 is the no-effect control and ±100 the full control effect.
SMILES,activation,Potency
NCC1CCCC(CN)C1 (stereo not given),2.99%,–
CCCOCCOCCO,-1.17%,–
C[Si]1(C)O[Si](C)(C)O[Si](C)(C)O1,-2.91%,–
O=C1NCCN1,-1.68%,–
O=C(NCCCN1CCOCC1)c1ccc(Cl)cc1,-1.62%,–
O=C(O)c1ccc(CO)o1,-1.64% [at 95.1 µM],–
O=S1OCCO1,1.93% [at 95.1 µM],–
CO[C@H]1C=CO[C@@]2(C)Oc3c(C)c(O)c4c(O)c(c5c(c4c3C2=O)=NC2(CCN(CC(C)C)CC2)N=5)NC(=O)/C(C)=C\C=C/[C@H](C)[C@H](O)[C@@H](C)[C@@H](O)[C@@H](C)[C@H](OC(C)=O)[C@@H]1C,-3.74%,–
Fc1ccccc1[C@@H](F)COC1CCC(Nc2ncnc3[nH]ncc23)CC1 (stereo not given in full),-2.95%,–
Cc1ccc(S)cc1,-1.51%,–
CCC(C)(O)CCC=C(C)C (stereo not given),3.76%,–
Cc1ccccc1N1C(=O)c2cc(S(N)(=O)=O)c(Cl)cc2NC1C (stereo not given),–,inactive
CCCCCCCCCCCC[N+](C)(C)CCCS(=O)(=O)[O-],-4.37% [at 95.1 µM],–
C=CCCCCCCCCCCCCCCCC,-3.57% [at 8.3 µM],–
CC#N,-2.14% [at 95.1 µM],–
COc1ccc(C(=O)c2cccc(O)c2)c(OC)c1,4.49%,–
Nc1nccs1,3.64%,–
O=C(CCCCCCCCC#CI)Oc1ccccc1,-2.17%,–
CC(CCO)CCc1ccccc1 (stereo not given),7.47%,–
CC(C)CCCC(=O)O,2.01%,–

SMILES,activation,Potency
C[Si](NC1CCCCC1)(NC1CCCCC1)NC1CCCCC1,5.46%,–
Cc1oncc1C(=O)Nc1ccc(C(F)(F)F)cc1,–,inactive
CC(C)(CCl)c1ccccc1,-2.58%,–
O=C(/C=C/c1ccccc1)OCCCc1ccccc1,-1.27%,–
C[C@@H]1C[C@H]2[C@@H]3CCC4=CC(=O)C=C[C@]4(C)[C@@]3(F)[C@@H](O)C[C@]2(C)[C@H]1C(=O)CO,-6.02%,–
c1ccc(COCc2ccccc2)cc1,0.878% [at 95.1 µM],–
O=S(=O)(c1ccccc1)c1ccc(Cl)cc1,-2.06%,–
Cc1cnc(C)c(C)n1,5.71% [at 95.1 µM],–
CCCCCCCC/C=C\CCCCCCCC(=O)OC,-4.03%,–
CCC(Cc1ccccc1)(C(=O)c1ccc(N2CCOCC2)cc1)N(C)C (stereo not given),-2.16%,–
CCC(C)=O,-1.81%,–
C=CC(C)=CCC=C(C)C,-4.41%,–
N#C/C(=C1\SCC(c2ccccc2Cl)S1)n1ccnc1 (stereo not given),2.27%,–
N#C[C@@H]1C[C@@H]2C[C@@H]2N1C(=O)[C@@H](N)C12CC3CC(CC(O)(C3)C1)C2,-0.575%,–
OCCSc1ccccc1,1.91%,–
CCCCN(CCCC)CCCOC(=O)c1ccc(N)cc1,1.44% [at 34.7 µM],–
O=C(O)c1cccnc1C(=O)O,-0.607%,–
CCOc1cc(N)c(Cl)cc1C(=O)NCC1CN(Cc2ccc(F)cc2)CCO1 (stereo not given),-3.06%,–
CC1CC(O)CC(C)(C)C1 (stereo not given),–,inactive
Cc1cc(O)c(C(C)C)cc1Cl,1.43%,–
